Laboratory results as given in PubChem BioAssay (Tox21).
Unmarked numbers belong to inactive results. Inconclusive results are not listed. Where a call stands in place of a potency, no number is given. The source made the active and inactive calls. Calls come from the whole dose curve; as a rule, active = well fitted curve in the direction sought with a large enough effect in the repeat runs; inconclusive = weak or mixed curves; inactive = no such curve, though single readings can be large; an effect the other way counts as inactive or inconclusive.

How the values were obtained:
[1] = qHTS RealTime-Glo MT Cell Viability Assay in HepG2 cells - 8 hour (AID 1224873); conditions: RealTime-Glo luminescence; series mostly up to 76.8 µM; note: nearly all actives have a fitted effect of over 55% in size; note: potency is the fitted concentration of half-maximal effect
How it was run: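 HepG2 cells (600/well) mixed with RealTime-Glo MT reagent, settled 5 h at 37 C/5% CO2 before compound addition. Nonlytic NanoLuc luminescence from viable-cell prosubstrate reduction read repeatedly during 40 h treatment at 37 C.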

[2] = qHTS RealTime-Glo MT Cell Viability Assay in HEK293 cells - 40 hour (AID 1224874); conditions: RealTime-Glo luminescence; max response: active compounds read low; note: nearly all actives have a fitted effect of over 50% in size; note: potency is the fitted concentration of half-maximal effect
How it was run: (§1)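 Real-time viability in HEK293: signal arises when living cells convert a prosubstrate for NanoLuc in the medium, so luminescence tracks viable cell number. Compound (23 nL, DMSO) added 5 h post-seeding; kinetic reads at 0–40 h, 37 C.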

[3] = A CellTox Green Cytotoxicity Assay to monitor cytotoxicity in HEK293 cells - 24 hour (AID 1224875); conditions: CellTox Green fluorescence; series mostly up to 76.8 µM; note: nearly all actives have a fitted effect of over 45% in size; note: potency is the fitted concentration of half-maximal effect
How it was run: (§2)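 Cells (HEK293, 600/well) and dye reagent are dispensed together. After 5 h at 37 C, 23 nL compound is pinned in. Plates stay at 37 C for 40 h with fluorescence read at 0h, 8h, 16h, 24h, 32h and 40h.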

[4] = A CellTox Green Cytotoxicity Assay to monitor cytotoxicity in HepG2 cells - 16 hour (AID 1224876); conditions: CellTox Green fluorescence; series mostly up to 76.8 µM; note: nearly all actives have a fitted effect of over 45% in size; note: potency is the fitted concentration of half-maximal effect
How it was run: (§3)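 Cells and non-lytic dye reagent are dispensed together (600 HepG2 cells/well) and incubated 5 h before DMSO compound transfer. Kinetic fluorescence is then recorded in the same wells during 40 h at 37 C.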

[5] = qHTS RealTime-Glo MT Cell Viability Assay in HepG2 cells - 32 hour (AID 1224877); conditions: RealTime-Glo luminescence; series mostly up to 76.8 µM; note: nearly all actives have a fitted effect of over 55% in size; note: potency is the fitted concentration of half-maximal effect
How it was run: (§4)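 Luminescence read-out: viable HepG2 cells reduce a prosubstrate to a NanoLuc substrate, giving a signal proportional to live cell number. Reads taken at 0, 8, 16, 24, 32 and 40 h of compound exposure at 37 C.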

[6] = A CellTox Green Cytotoxicity Assay to monitor cytotoxicity in HepG2 cells - 24 hour (AID 1224878); conditions: CellTox Green fluorescence; series mostly up to 76.8 µM; note: nearly all actives have a fitted effect of over 45% in size; note: potency is the fitted concentration of half-maximal effect
How it was run: as §3

[7] = A CellTox Green Cytotoxicity Assay to monitor cytotoxicity in HepG2 cells - 40 hour (AID 1224879); conditions: CellTox Green fluorescence; series mostly up to 76.8 µM; note: nearly all actives have a fitted effect of over 40% in size; note: potency is the fitted concentration of half-maximal effect
How it was run: as §3

[8] = qHTS RealTime-Glo MT Cell Viability Assay in HEK293 cells - 0 hour (AID 1224880); conditions: RealTime-Glo luminescence; series mostly up to 76.8 µM; note: top concentration of the series differs between compounds; nearly all actives have a fitted effect of over 45% in size
How it was run: as §1

[9] = A CellTox Green Cytotoxicity Assay to monitor cytotoxicity in HEK293 cells - 32 hour (AID 1224881); conditions: CellTox Green fluorescence; series mostly up to 76.8 µM; note: nearly all actives have a fitted effect of over 40% in size; note: potency is the fitted concentration of half-maximal effect
How it was run: as §2

[10] = A CellTox Green Cytotoxicity Assay to monitor cytotoxicity in HepG2 cells - 0 hour (AID 1224882); conditions: CellTox Green fluorescence; series mostly up to 76.8 µM; note: nearly all actives have a fitted effect of over 35% in size
How it was run: as §3

[11] = A CellTox Green Cytotoxicity Assay to monitor cytotoxicity in HepG2 cells - 32 hour (AID 1224883); conditions: CellTox Green fluorescence; series mostly up to 76.8 µM; note: nearly all actives have a fitted effect of over 50% in size; note: potency is the fitted concentration of half-maximal effect
How it was run: as §3

[12] = qHTS RealTime-Glo MT Cell Viability Assay in HepG2 cells - 16 hour (AID 1224885); conditions: RealTime-Glo luminescence; series mostly up to 76.8 µM; note: nearly all actives have a fitted effect of over 50% in size; note: potency is the fitted concentration of half-maximal effect
How it was run: as §4

[13] = qHTS RealTime-Glo MT Cell Viability Assay in HEK293 cells - 24 hour (AID 1224886); conditions: RealTime-Glo luminescence; series mostly up to 76.8 µM; note: nearly all actives have a fitted effect of over 50% in size; note: potency is the fitted concentration of half-maximal effect
How it was run: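 Nonlytic real-time viability readout: viable cells convert prosubstrate to NanoLuc substrate, giving luminescence proportional to live cell number. HEK293, 600 cells/well, compound added after 5 h, continuous culture at 37 C.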

[14] = qHTS RealTime-Glo MT Cell Viability Assay in HEK293 cells - 8 hour (AID 1224887); conditions: RealTime-Glo luminescence; series mostly up to 76.8 µM; note: nearly all actives have a fitted effect of over 50% in size; note: potency is the fitted concentration of half-maximal effect
How it was run: as §1

[15] = A CellTox Green Cytotoxicity Assay to monitor cytotoxicity in HEK293 cells - 16 hour (AID 1224888); conditions: CellTox Green fluorescence; series mostly up to 76.8 µM; note: nearly all actives have a fitted effect of over 35% in size; note: potency is the fitted concentration of half-maximal effect
How it was run: as §2

[16] = qHTS RealTime-Glo MT Cell Viability Assay in HepG2 cells - 0 hour (AID 1224889); conditions: RealTime-Glo luminescence; series mostly up to 76.8 µM; note: nearly all actives have a fitted effect of over 50% in size
How it was run: as §4

[17] = A CellTox Green Cytotoxicity Assay to monitor cytotoxicity in HEK293 cells - 8 hour (AID 1224884); conditions: CellTox Green fluorescence; series mostly up to 76.8 µM; note: nearly all actives have a fitted effect of over 35% in size; note: potency is the fitted concentration of half-maximal effect
How it was run: as §2

[18] = A CellTox Green Cytotoxicity Assay to monitor cytotoxicity in HepG2 cells - 8 hour (AID 1224890); conditions: CellTox Green fluorescence; series mostly up to 76.8 µM; note: nearly all actives have a fitted effect of over 45% in size
How it was run: as §3

[19] = qHTS assay to identify small molecule antagonists of the estrogen receptor alpha (ER-alpha) signaling pathway using the BG1 cell line in the presence of 0.1 nM 17-beta-estradiol - cell viability counter screen (AID 1259241); conditions: VM7Luc4E2 (BG1) viability, CellTiter-Fluor protease, 22 h, 0.1 nM estradiol agonist added; series mostly up to 92.4 µM; note: nearly all actives have a fitted effect of over 40% in size
How it was run: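 VM7Luc4E2 cells (endogenous ER-alpha, 4×ERE-luciferase), hormone-starved 5 days in charcoal-stripped FBS, were treated with compounds plus 0.1 nM 17beta-estradiol for 22 hr at 37C; viability read in same wells as CellTiter-Fluor live-cell protease fluorescence.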

## Cc1c(-c2ccc(O)cc2)n(Cc2ccc(OCCN3CCCCCC3)cc2)c2ccc(O)cc12
[1]
  Potency: 23.9 µM (active)
[2]
  Potency: 3.38 µM (active)
[3]
  Potency: 21.3 µM (active)
[4]
  Potency: 23.9 µM (active)
[5]
  Potency: 9.52 µM (active)
[6]
  Potency: 19 µM (active)
[7]
  Potency: 8.49 µM (active)
[8]
  Potency: inactive
[9]
  Potency: 19 µM (active)
[10]
  Potency: inactive
[11]
  Potency: 10.7 µM (active)
[12]
  Potency: 23.9 µM (active)
[13]
  Potency: 2.68 µM (active)
[14]
  Potency: 2.39 µM (active)
[15]
  Potency: 23.9 µM (active)
[16]
  Potency: inactive

## CCOC(/C=C(\C)CCC=C(C)C)OCC
[1]
  Potency: inactive
[2]
  max response: 9.38%
[3]
  Potency: inactive
[4]
  Potency: inactive
[5]
  Potency: inactive
[6]
  Potency: inactive
[7]
  Potency: inactive
[8]
  Potency: inactive
[10]
  Potency: inactive
[11]
  Potency: inactive
[17]
  Potency: inactive
[12]
  Potency: inactive
[13]
  Potency: inactive
[14]
  Potency: inactive
[15]
  Potency: inactive
[16]
  Potency: inactive
[18]
  Potency: inactive
[19]
  Potency: inactive

## C/C=C/C=N/NC(=O)c1ccncc1
[1]
  Potency: inactive
[2]
  max response: 11.4%
[4]
  Potency: inactive
[5]
  Potency: inactive
[6]
  Potency: inactive
[7]
  Potency: inactive
[8]
  Potency: inactive
[10]
  Potency: inactive
[11]
  Potency: inactive
[12]
  Potency: inactive
[14]
  Potency: inactive
[16]
  Potency: inactive
[18]
  Potency: inactive
[19]
  Potency: inactive

## O=C(c1ccccc1)c1cc(Cl)ccc1O
[1]
  Potency: inactive
[2]
  max response: -24.1%
[4]
  Potency: inactive
[5]
  Potency: inactive
[6]
  Potency: inactive
[7]
  Potency: inactive
[8]
  Potency: inactive
[10]
  Potency: inactive
[17]
  Potency: inactive
[12]
  Potency: inactive
[15]
  Potency: inactive
[16]
  Potency: inactive
[19]
  Potency: inactive

## CC(C)C(=O)OCc1ccccc1
[1]
  Potency: inactive
[2]
  max response: 18.1%
[10]
  Potency: inactive
[12]
  Potency: inactive
[16]
  Potency: inactive
[19]
  Potency: inactive

## C[C@@H]1CC[C@H]2C(C)(C)[C@H]3C[C@@]12CC[C@@]3(C)O
[1]
  Potency: inactive
[2]
  max response: -18.5%
[3]
  Potency: 38.8 µM (active)
[5]
  Potency: inactive
[6]
  Potency: 48.9 µM (active)
[7]
  Potency: 54.9 µM (active)
[8]
  Potency: inactive
[9]
  Potency: 38.8 µM (active)
[11]
  Potency: 54.9 µM (active)
[17]
  Potency: 43.6 µM (active)
[12]
  Potency: inactive
[15]
  Potency: 43.6 µM (active)
[16]
  Potency: inactive
[18]
  Potency: inactive
[19]
  Potency: inactive

## OCCC(O)CO (stereo not given)
[1]
  Potency: inactive
[2]
  max response: 15.6%
[3]
  Potency: inactive
[4]
  Potency: inactive
[5]
  Potency: inactive
[6]
  Potency: inactive
[7]
  Potency: inactive
[8]
  Potency: inactive
[9]
  Potency: inactive
[11]
  Potency: inactive
[17]
  Potency: inactive
[12]
  Potency: inactive
[13]
  Potency: inactive
[14]
  Potency: inactive
[15]
  Potency: inactive
[16]
  Potency: inactive
[18]
  Potency: inactive
[19]
  Potency: inactive

## CSc1c(Cl)c(Cl)c(Cl)c(Cl)c1Cl
[1]
  Potency: inactive
[2]
  max response: -20.6%
[4]
  Potency: 48.7 µM (active)
[5]
  Potency: inactive
[8]
  Potency: inactive
[10]
  Potency: inactive
[17]
  Potency: inactive
[12]
  Potency: inactive
[13]
  Potency: inactive
[15]
  Potency: inactive
[16]
  Potency: inactive
[18]
  Potency: inactive
[19]
  Potency: inactive

## O=C(O)Cc1ccc(OCCNC[C@H](O)c2ccccc2)cc1
[1]
  Potency: inactive
[2]
  max response: 6.67%
[3]
  Potency: inactive
[4]
  Potency: inactive
[6]
  Potency: inactive
[7]
  Potency: inactive
[8]
  Potency: inactive
[9]
  Potency: inactive
[10]
  Potency: inactive
[11]
  Potency: inactive
[17]
  Potency: inactive
[12]
  Potency: inactive
[13]
  Potency: inactive
[14]
  Potency: inactive
[15]
  Potency: inactive
[16]
  Potency: inactive
[19]
  Potency: inactive

## Cc1ccc(-n2[nH]c(C)c(N=Nc3cccc(-c4cccc(C(=O)O)c4)c3O)c2=O)cc1C
[1]
  Potency: inactive
[2]
  Potency: 21.3 µM (active)
[4]
  Potency: inactive
[6]
  Potency: inactive
[7]
  Potency: inactive
[8]
  Potency: inactive
[9]
  Potency: inactive
[10]
  Potency: inactive
[11]
  Potency: inactive
[17]
  Potency: inactive
[12]
  Potency: inactive
[14]
  Potency: inactive
[15]
  Potency: inactive
[16]
  Potency: inactive
[18]
  Potency: inactive

## c1cc(OCC2CO2)cc(OCC2CO2)c1 (stereo not given)
[1]
  Potency: inactive
[2]
  Potency: 12.2 µM (active)
[3]
  Potency: inactive
[4]
  Potency: inactive
[8]
  Potency: inactive
[9]
  Potency: inactive
[10]
  Potency: inactive
[17]
  Potency: inactive
[12]
  Potency: inactive
[13]
  Potency: 24.4 µM (active)
[14]
  Potency: inactive
[15]
  Potency: inactive
[16]
  Potency: inactive
[18]
  Potency: inactive
[19]
  Potency: inactive
